This is an account of results in PubChem BioAssay.

One may read the inhibition as the change of the read-out against control, counted positive when it falls.

Values without a mark were called inactive. No stated cut-off is given here; in the data, active means inhibition above about 30%; inactive means the rest.

A short description of the assay: growth suppression of yeast trafficking mutant, preliminary HTS, modulators of trafficking downstream of Golgi apparatus project, 1536-format plate, OD 615 nm (AID 637). To be noted: yeast transport mutant growth, absorbance 615 nm, 18 h; stronger effect = higher value.
For `CCOC(=O)C1CCN(C(=O)CN(c2ccc(Cl)c(C(F)(F)F)c2)S(C)(=O)=O)CC1`, the inhibition is -2.5%.

Consider `CCOc1ccccc1C(=O)Nc1cc(=O)n(C)c(=O)n1C`, for which the inhibition is 3.5%.

Regarding `Cc1ccc(-c2cc3nc4c(c(=O)n3[nH]2)CCCC4)cc1`, the inhibition is -10%.

Turning to `CCOC(=O)C(C)Sc1nnc(Cc2cc(=O)[nH]c(=O)[nH]2)n1-c1ccc(Cl)cc1` (stereo unspecified), the inhibition is 5.5%.

Take `c1nc(NCC2CCCO2)c2[nH]cnc2n1` (stereo unspecified): the inhibition was 4%.

`O=C(Nc1ccc(Cl)cn1)c1cccnc1`: the inhibition is -6.56%.

In the case of `O=C1c2ccccc2C(=O)N1C/C=C/CN1C(=O)c2ccccc2C1=O`, the inhibition is -0.33%.

With `O=c1oc2c3c4c(cc2cc1-c1nc2ccccc2[nH]1)CCCN4CCC3`, the inhibition was 6%.

For `CCCCC(=O)NCCc1cc2c(C)ccc(C)c2[nH]c1=O`, the inhibition was 1.67%.

For the molecule `O=C(NCc1ccc(F)cc1)c1cc2ccccn2n1`, the inhibition is 4.5%.

As for `COc1cccc(C2C3=C(N=C4SCC(=O)N42)c2ccccc2CC3)c1OC` (stereo unspecified), the inhibition is -6.83%.

Take `CCOC(=O)N1CCC(c2cc(=O)n3[nH]c(C)c(-c4ccc(F)cc4)c3n2)CC1`: the inhibition is -0.33%.

Consider `C=CCn1c(=O)n(CCOC)c(=O)c2sc3ccccc3c21`, for which the inhibition is 4.33%.

Turning to `Cc1ccc2cc(CCNC(=O)C(C)C)c(=O)[nH]c2c1C`, the inhibition is -1%.

As to `COc1ccc(S(=O)(=O)N2CCCC2C(=O)Nc2ccc(O)cc2)cc1` (stereo unspecified), the inhibition was -4.92%.

For `Cc1cccc(-n2ncc3c(NCc4cccnc4)ncnc32)c1`, the inhibition is 0.5%.
